# Compound activity as filed in PubChem BioAssay.
# Rows were chosen to be rich in hits. Some 2.4% of all compounds tested hit in one or more screens of this group.
# TMEM16A inh: TMEM16A chloride channel inhibitors, primary screen, cell-based, HTS; Anoctamin-1 (Mus musculus), Q8BHY3; HEK293 TMEM16A/YFP iodide influx fluorescence, ionomycin; normalized B-score (activity score, 25-100; higher = stronger inhibition) at 10 µM; 310,000 compounds, 1.2% hits; AID 588511, 2011;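 active means ratio plate-corrected score three or more library SD toward inhibition, starting fluorescence score within five deviations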;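 further: score derived from kinetic fluorescence span divided by baseline fluorescence per well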
# Target sequence (Q8BHY3 whole entry, looked up): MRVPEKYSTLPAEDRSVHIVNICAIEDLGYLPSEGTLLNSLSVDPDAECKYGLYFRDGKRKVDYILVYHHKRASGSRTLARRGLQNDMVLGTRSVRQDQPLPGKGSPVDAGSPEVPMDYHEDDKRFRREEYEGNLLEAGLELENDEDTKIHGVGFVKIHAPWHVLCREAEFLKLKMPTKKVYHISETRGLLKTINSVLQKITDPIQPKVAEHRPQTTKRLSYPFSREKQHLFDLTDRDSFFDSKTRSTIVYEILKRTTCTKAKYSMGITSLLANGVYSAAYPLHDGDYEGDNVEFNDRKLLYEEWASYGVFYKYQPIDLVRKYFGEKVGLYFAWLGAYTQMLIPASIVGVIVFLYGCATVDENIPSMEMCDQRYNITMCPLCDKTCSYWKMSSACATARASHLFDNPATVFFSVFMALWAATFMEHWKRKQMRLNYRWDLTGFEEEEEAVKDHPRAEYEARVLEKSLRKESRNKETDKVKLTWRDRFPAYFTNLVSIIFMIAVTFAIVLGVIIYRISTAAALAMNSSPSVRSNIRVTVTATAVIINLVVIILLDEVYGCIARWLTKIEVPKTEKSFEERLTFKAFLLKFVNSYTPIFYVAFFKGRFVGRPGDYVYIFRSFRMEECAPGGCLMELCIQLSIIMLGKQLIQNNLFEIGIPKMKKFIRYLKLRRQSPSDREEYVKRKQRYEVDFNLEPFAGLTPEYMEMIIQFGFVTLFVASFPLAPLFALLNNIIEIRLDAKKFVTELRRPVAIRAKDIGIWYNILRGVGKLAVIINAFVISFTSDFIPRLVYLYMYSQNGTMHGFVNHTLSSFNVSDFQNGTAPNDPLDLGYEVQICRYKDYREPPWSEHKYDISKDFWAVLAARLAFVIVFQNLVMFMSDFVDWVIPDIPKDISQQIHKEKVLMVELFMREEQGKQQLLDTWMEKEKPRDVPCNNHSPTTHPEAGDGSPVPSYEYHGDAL
# RTF Ca sens act: cardiac RTF calcium sensitivity activators, primary screen, biochemical, IANBD-TnC fluorescence, EC20 calcium; Troponin I, cardiac muscle (Homo sapiens) + Troponin T, cardiac muscle (Homo sapiens) + …; IANBD-labeled TnC RTF fluorescence at EC20 calcium; 0% EC20 calcium, 100% full calcium; activation, % at 7.2 µM; 340,000 compounds, 0.24% hits;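 active means activation above the mean over all tested compounds plus 3 SD, cut at about 30% in these data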;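 further: rise in fluorescence read as greater calcium sensitivity of cardiac thin filaments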
# ANO1 activ: TMEM16A chloride channel activators or potentiators, primary screen, cell-based, HTS | HEK293 TMEM16A/YFP-H148Q/I152L, iodide quench fluorescence; stronger effect = lower value | 340,000 compounds, 0.3% hits | AID 623877, 2012 | B-score at 10 µM;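 active means fluorescence-ratio B-score plate-corrected deviation score at least 3 library SD below zero, with starting fluorescence score within 5 deviations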;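 further: channel opened by trigger with iodide after compound preincubation; score built on the fluorescence ratio of max minus min over baseline; more negative score means more quench and so TMEM16A activation or potentiation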
# CRFBP-R2 block: antagonists of CRF-BP/CRF-R2 complex, primary screen, cell-based, HEK293, calcium dye fluorescence, uHTS | CRF-induced calcium fluorescence | inhibition, % at 11.8 µM | 350,000 compounds, 0.59% hits | AID 588475, 2011;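 active means inhibition of the ligand-induced calcium signal above about 50% at the single tested concentration, limit read from the data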
# CRFBP-R2 agonist: agonists of CRF-BP/CRF-R2 complex, primary screen, cell-based, HEK293, calcium dye fluorescence, uHTS | activation, % at 13.2 µM | 350,000 compounds, 0.46% hits | calcium dye fluorescence (FLIPR); percent of saturating CRF peptide response | CRF-binding protein / CRF receptor 2 complex (human);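 active means activation of at least 50%, plus an integration ratio under a set limit after plate pattern correction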
# Cardiac RTF inh: cardiac RTF calcium sensitivity inhibitors, primary screen, biochemical, IANBD-TnC fluorescence, EC70 calcium. Troponin I, cardiac muscle (Homo sapiens) + Troponin T, cardiac muscle (Homo sapiens) + …. IANBD-labeled cardiac RTF, Ca2+ fluorescence. inhibition, % at 7.15 µM. 340,000 compounds, 0.12% hits. AID 493244, 2011;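 active means inhibition above the mean inhibition of all tested compounds plus 3 SD, cut at about 17% in these data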;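 further: assay run at fixed EC70 calcium of 1.6 mM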
# Hits are given with their value; 0 = inactive; - = not tested or not shown.
SMILES,TMEM16A inh,RTF Ca sens act,ANO1 activ,CRFBP-R2 block,CRFBP-R2 agonist,Cardiac RTF inh
Cc1ccc2nc(Cl)c(C3CC(c4cccs4)=NN3S(C)(=O)=O)cc2c1 (stereo not drawn),0,0,0,0,0,0
CCN(Cc1ccccc1)C(=O)c1c(-c2ccccc2Cl)noc1C,0,0,0,0,0,0
Cc1c(-c2ccc(Cl)cc2)[n+](=O)c(-c2ccccc2)cn1[O-],0,-,0,111,0,-
O=c1cc(N2CCN(c3ccc(F)cc3)CC2)[nH]c(=O)n1Cc1ccc(F)cc1,0,0,0,0,0,0
COc1cc(Cl)c(C)cc1NC(=O)CSc1cc(Cl)ccc1Cl,100,0,0,0,0,0
O=C1/C(=C/c2ccccc2)Oc2cc(OC(=O)N3CCOCC3)ccc21,0,0,0,0,0,0
O=c1c2ccccc2nnn1CSc1nc2ccccc2[nH]1,0,0,-7.6,0,0,0
O=C(NCc1cccnc1)/C(=C\c1ccc(-c2ccc(Cl)c(Cl)c2)o1)S(=O)(=O)c1ccccc1,0,0,-6.1,0,0,0
Cc1ccc(C(=O)N(Cc2nc(-c3ccc(C)cc3)no2)C(C)C)cc1,0,0,0,0,0,0
CCOC(=O)c1ccc[n+](CC(=O)c2ccc(NC(=O)c3ccccc3)cc2)c1,0,0,0,0,0,0
O=C(CNC(=O)c1ccccc1F)OC(C(=O)Nc1cc(C(F)(F)F)ccc1Cl)c1ccccc1 (stereo not drawn),0,0,0,0,0,0
Cn1nc(CC(=O)N2CCN(c3ccccc3)CC2)c2ccccc2c1=O,0,0,0,0,0,0
Cn1c(/C(C#N)=C/c2ccc(-c3ccc(S(N)(=O)=O)cc3)o2)nc2ccccc21,0,45,0,0,0,0
Cc1cc(C(C)(C)C)oc1C(=O)N(CC(=O)NC1CCCC1)c1ccc(F)cc1,0,0,0,0,0,0
Cc1ccc2nc(SCn3nnc4ccccc4c3=O)[nH]c2c1,0,0,0,0,0,0
COc1ccc(C(=O)NCCS(=O)(=O)N(C)C2CCCCC2)cc1,0,0,0,50.6,0,0
COc1ccc(C(=O)Nn2c(CCC(=O)O)ccc2-c2ccc(C)cc2)cc1OC,0,0,0,0,0,0
Cc1csc(NC(=O)Cc2nn(C)c(=O)c3ccccc23)n1,25,0,0,0,0,0
CC1(C)CC(=O)C(C2C3=C(CC(C)(C)CC3=O)Oc3c(Br)cc(Br)cc32)=C(O)C1 (stereo not drawn),25,0,0,0,82,0
O=C(O)c1cccc2c1C(=O)c1ccc(N3CCCC3)cc1S2(=O)=O,-,36,0,0,0,0
COc1ccc(-n2nc(C(=O)NCC(=O)N3CCC(C)CC3)c3ccccc3c2=O)cc1Cl,0,0,0,0,0,0
CC(=O)Oc1cc2c3c(c1)/C(=C1/SC(=S)NC1=O)C(=O)N3C(C)(C)C=C2C,100,0,0,0,0,0
CCOC(=O)C1CCN(C(=O)C2CCCN2S(=O)(=O)c2ccc(Cl)cc2)CC1 (stereo not drawn),0,0,0,0,0,0
O=C(Nc1ccc(S(=O)(=O)N2CCOCC2)cc1)c1ccc(Cl)c([N+](=O)[O-])c1,-,0,0,56,0,0
CC1(C)CC(=O)C(CC(=O)NC2CCCc3ccccc32)C(=O)C1 (stereo not drawn),0,0,0,0,0,0
SMILES,TMEM16A inh,RTF Ca sens act,ANO1 activ,CRFBP-R2 block,CRFBP-R2 agonist,Cardiac RTF inh
O=C(CCCOc1ccc(Cl)cc1)N1CCOCC1,0,0,0,0,0,0
O=C(NNC(=S)NC(=O)c1ccccc1[N+](=O)[O-])c1ccccc1O,0,-,0,0,0,-
CC(C)(C)C(=O)Nc1cc(NC(=O)C(C)(C)C)cc(C(=O)Nc2cc(C(=O)O)cc(C(=O)O)c2)c1,0,0,0,0,0,0
COc1ccc(C2=NO[C@@H]3[C@@H]4C[C@@H]([C@H]5C(=O)N(C)C(=O)[C@@H]45)[C@H]23)c(OC)c1,0,-,0,0,0,-
O=C(NCc1cc(C(F)(F)F)ccc1Cl)c1cccc2c1C(=O)c1ccc(N3CCOCC3)cc1S2(=O)=O,-,0,0,0,0,0
Cc1ccccc1C(=O)NNC(=S)NC(=O)c1ccccc1,0,0,0,0,160,0
CC(=O)Nc1ccc(Sc2ncccc2C(=O)Nc2ccc(F)cc2)cn1,0,0,0,0,156.1,0
O=C(O)c1cccc2c1C(=O)c1ccc(-c3ccc(OC(F)(F)F)cc3)cc1S2(=O)=O,-,0,0,0,0,0
Cc1cc(C)c(N2CCN(S(=O)(=O)N3CCCCCC3)CC2)c(C)c1,25,0,-22,0,0,0
CC(Sc1nc(-c2ccccc2)cc(C(F)(F)F)n1)C(=O)N1CCCCC1 (stereo not drawn),0,0,0,0,0,0
Cc1ccc(CN/C=C/C(=O)c2ccc(Br)cc2)cc1,100,0,0,0,0,0
COc1cc(Cl)c(C)cc1NC(=O)CSc1ccc(C)cc1,0,0,0,50,0,0
O=C(CCN1CCC(c2cccs2)=N1)c1cccs1,0,-,0,0,69,-
CC1=C(C#N)C(=O)NC(C)(C)C1,0,0,0,54,0,0
FC(F)(F)c1cnc(Oc2ccccc2-c2nnco2)c(Cl)c1,0,0,0,0,0,0
CCCC(=O)N1CCN(c2ccc(NC(=O)c3cc4ccccc4o3)cc2Cl)CC1,100,0,0,0,0,0
CC(=O)c1cnc(SCc2ccc(Cl)cc2)nc1C,0,0,0,0,0,0
COc1ccccc1/C=C/C=C1\Oc2c(ccc(O)c2CN(C)C)C1=O,0,107.4,0,0,0,0
Cc1ccccc1CNC(=O)c1ccccc1C,0,0,0,0,0,0
N#Cc1c(Cl)nsc1NC(=O)c1ccccc1,100,0,0,56,0,0
O=C(NCc1cccc(C(F)(F)F)c1)c1cccc2c1C(=O)c1ccc(N3CCC(Cc4ccccc4)CC3)cc1S2(=O)=O,-,95,0,0,67,0
CCOC(=O)COc1ccc(S(=O)(=O)Nc2cccc(SC)c2)cc1,25,0,0,0,0,0
COc1cccc(Oc2ccc(S(=O)(=O)N3CCOCC3)cc2[N+](=O)[O-])c1,-,0,0,0,0,0
Cc1ccc(Cl)cc1NC(=O)Cn1c(C)csc1=O,-,0,0,0,0,0
CCN1C(=O)C(=O)N(CC(=O)c2[nH]c(C)c(C(C)=O)c2C)C1=O,0,0,0,0,0,0
O=C(Nc1ccc(C(=O)NCCCN2CCN(c3ccc(F)cc3)CC2)cc1)C1=CSCCO1,0,0,0,0,62.0,0
